In PubChem BioAssay (NCI):
Compounds without any hit were thinned out: in the full panel of roughly 83,000, 20% have a hit.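 The endpoint reported here, percent growth, reads 100 for growth as untreated, 0 for no net growth and -100 for all cells dead.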 Values without a mark were called inactive. The source made the active and inactive calls. The calls were made as follows: active = growth percent below 10; inactive = the rest.

Columns and labels:
Assay in all cases: NCI-60 one-dose screen, 48 h (100 = growth as untreated, 0 = no growth, -100 = all killed)
Details in all cases: 10 µM unless noted
DU-145 prostate = test system: DU-145 prostate
K-562 leukemia = test system: K-562 leukemia
MALME-3M melanoma = test system: MALME-3M melanoma
MDA-MB-231 breast = test system: MDA-MB-231 breast
RXF 393 renal = test system: RXF 393 renal
SF-268 CNS = test system: SF-268 CNS
SF-295 CNS = test system: SF-295 CNS
SF-539 CNS = test system: SF-539 CNS
UACC-257 melanoma = test system: UACC-257 melanoma
M14 melanoma = test system: M14 melanoma
HT29 colon = test system: HT29 colon
SNB-75 CNS = test system: SNB-75 CNS
SNB-19 CNS = test system: SNB-19 CNS
U251 CNS = test system: U251 CNS
PC-3 prostate = test system: PC-3 prostate
SK-MEL-5 melanoma = test system: SK-MEL-5 melanoma
UACC-62 melanoma = test system: UACC-62 melanoma
LOX IMVI melanoma = test system: LOX IMVI melanoma
SK-MEL-28 melanoma = test system: SK-MEL-28 melanoma
HCT-15 colon = test system: HCT-15 colon

| Structure (SMILES) | growth (DU-145 prostate) | growth (K-562 leukemia) | growth (MALME-3M melanoma) | growth (MDA-MB-231 breast) | growth (RXF 393 renal) | growth (SF-268 CNS) [%] | growth (SF-295 CNS) | growth (SF-539 CNS) | growth (UACC-257 melanoma) | growth (M14 melanoma) | growth (HT29 colon) | growth (SNB-75 CNS) [%] | growth (SNB-19 CNS) [%] | growth (U251 CNS) | growth (PC-3 prostate) [%] | growth (SK-MEL-5 melanoma) | growth (UACC-62 melanoma) | growth (LOX IMVI melanoma) | growth (SK-MEL-28 melanoma) | growth (HCT-15 colon) |
| --- | --- | --- | --- | --- | --- | --- | --- | --- | --- | --- | --- | --- | --- | --- | --- | --- | --- | --- | --- | --- |
| Oc1ccc(N=Nc2ccc(N=Nc3ccccc3)cc2)cc1 | 49.3% | -7.03% (active) | 111% | 54.7% | 98.2% | 36.9 | 8.6% (active) | 2.09% (active) | 53% | 26.7% | 53.4% | 87.1 | 58.4 | 51.6% | 43.1 | 39.1% | 1.15% (active) | 6.08% (active) | 54.4% | – |
| Cc1cc2cn3c4ccc(O)cc4[nH]c(=O)c3c2cc1C | 3.48% (active) | -36.8% (active) | 16.4% | -11.1% (active) | 38.1% | 15.4 | 9.25% (active) | 12% | 46.6% | -19.4% (active) | -67.6% (active) | – | 40.7 | -44.1% (active) | 37.5 | -31.5% (active) | 49% | 4.61% (active) | -14.3% (active) | 3.8% (active) |
| COc1ccc2cn3c4ccc(O)cc4[nH]c(=O)c3c2c1 | 11.5% | 13.2% | 41.2% | 23.2% | 2.52% (active) | 21 | 0.201% (active) | -9.1% (active) | 50.1% | -2.73% (active) | -89.2% (active) | – | 19.7 | – | – | 10.9% | 34.9% | 24.4% | 24.8% | 17.8% |
| CCOC1=C(Cl)C(=O)C(OCC)=C(Cl)C1=O | 106% | 82.5% | 103% | 103% | 105% | 107 | 96.4% | 101% | 103% | 110% | 101% | 93.3 | 96.3 | 104% | 104 | 105% | 98.1% | 104% | 109% | – |
| Cc1nc(NC(=O)NC2CCCCC2)sc1C(=O)NN | 109% | 154% | -7.04% (active) | 97.9% | 112% | 101 | 103% | 113% | 101% | 94.9% | 95.5% | 110 | 102 | 98.5% | – | 106% | 90.8% | 93.5% | 102% | – |
| C=CN(C)S(C)(=O)=O | 18.5% | 21.9% | 28.3% | 46.2% | -9.3% (active) | 36.5 | 8.18% (active) | 4.91% (active) | 35.5% | 28.8% | 72.1% | 32.6 | 50.1 | 19.2% | 16.9 | 12.1% | 43% | 29.7% | 38.7% | – |
| COC(=O)C(N)CC(C)C (stereo unspecified) | 101% | 88.8% | 95.2% | -50.4% (active) | 98.2% | 96.8 | 109% | 112% | 102% | 92.6% | 102% | – | 100 | 98% | 97.9 | 103% | – | 95.8% | 108% | 103% |
| Cc1nc(NC(=S)Nc2ccc(F)cc2)sc1C(=O)NNC(=S)Nc1ccc(F)cc1 | 82% | 51.4% | 125% | 77.9% | 94% | 92.4 | 40.6% | 93.8% | 82.1% | 51% | 61.7% | 113 | 76.9 | 53.1% | 52.1 | 48.8% | 36.9% | 70.6% | 78% | – |
| C=CC1CN2CCC1CC2C(O)c1ccnc2ccc(OC)cc12 (stereo unspecified) | 127% | 106% | 95.6% | 96.7% | 97% | 103 | 91.6% | 98.3% | 106% | 98.9% | 98.6% | 78.2 | 96.1 | 103% | – | 97.9% | 100% | 93.3% | 115% | – |
| COc1cc2ncnc(Nc3ccc4c(cnn4C(=O)Nc4ccccc4)c3)c2cc1OC | 89.3% | 58.3% | 85.6% | 112% | 87.3% | 97.2 | 100% | 86.1% | 94.9% | 95.7% | 51.1% | – | 95.4 | – | 98.9 | 90.9% | 114% | 93.2% | 77.3% | 83.2% |
| Nc1nc2c(c3cnccc13)C(c1cccc(Br)c1)Cc1cnccc1-2 (stereo unspecified) | 11.4% | 9.88% (active) | 36.1% | 4.34% (active) | 7.59% (active) | 20.3 | 13.6% | -15.9% (active) | 55.5% | -12.7% (active) | 4.32% (active) | 18.9 | 24 | – | 11.6 | -30.4% (active) | 21.8% | 8.43% (active) | 49.4% | – |
| C=C(NC(=O)[C@H](C(C)C)N(C)c1cccc2[nH]ccc12)C(=O)OC | 100% | 89.4% | 92.8% | 109% | 106% | 101 | 101% | 117% | 96.9% | – | 99.1% | 105 | 103 | 99.6% | 101 | 99.4% | 90.5% | 94.3% | 104% | 95.7% |
| COc1ccc(C(O)(c2ccccc2)C(C(=O)O)c2ccccc2)cc1 (stereo unspecified) | 118% | 101% | 107% | 103% | 121% | 107 | 118% | 92.7% | 127% | – | 91.3% | 94.6 | 96.9 | 116% | 85.8 | 102% | 93.6% | 96.7% | 112% | 107% |
| CC([C@H]1CCC2C3CCC4C[C@@H](N)CC[C@]4(C)C3CC[C@@]21C)N(C)C (stereo partly specified) | 88.7% | 21.2% | 5.88% (active) | 58% | 24.3% | 37.1 | 76.6% | 13.1% | -7.66% (active) | – | 15.1% | 55.8 | 98.7 | 65.9% | 64.5 | -47.8% (active) | 50.9% | 17.5% | -26.6% (active) | 3.11% (active) |
| C[C@H]1C[C@@H](n2cnc3c(N)nccc32)[C@H](O)[C@@H]1O | 84% | 69.6% | 110% | 89.9% | 7.03% (active) | 97.9 | 96.5% | 67.9% | 89.3% | – | 89.2% | 100 | 82 | 69.2% | 110 | 96.7% | 98.7% | 79.8% | 88% | 87.8% |
| CCCC(=O)NNc1[nH]c(-c2ccc(OC)cc2)cc1C(=O)OCC | 104% | 49.1% | 52% | 87.4% | 107% | 118 | 93.7% | 92.7% | 105% | – | 110% | 122 | 108 | 104% | 106 | 111% | 99.6% | 103% | 120% | 100% |
| CCCCCCCCCCCCCCCC[n+]1cccc(C#N)c1 | 68.2% | 6.02% (active) | 92% | 69.7% | 17.4% | 53.3 | 91.5% | 25.5% | 103% | – | 27.1% | 74.8 | 26.4 | 29.7% | 25.1 | 58.3% | 83.9% | 12.4% | 83% | 13.1% |
